# EWS-Fli inh – inhibitors of EWS/Fli oncoprotein transcriptional activity; A673 NR0B1-luciferase reporter, viability-normalised; inhibition, % at 12.6 µM; 0.67% of 350,000 active; AID 651661;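 active means mean inhibition of at least 50% after viability correction, with every replicate also passing that limit; inconclusive means mean reaches 50% but only one of two replicates passes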;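 further: firefly luciferase signal divided by Alamar Blue viability fluorescence both relative to DMSO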
# PAX8 inh HTS – PAX8 transcriptional activity inhibition; RMG-I TPO-luciferase reporter, SteadyGlo, 24 h; inhibition, % at 12.6 µM; 1.2% of 360,000 active; AID 652154;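 active means mean replicate inhibition at least 60% with every replicate also reaching 60%; inconclusive means only one of the two criteria is met; inactive means mean below 60% and not all replicates reaching 60%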;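 further: luciferase light reporting Pax8 driven TPO promoter activity; plate controls were median of neutral control wells for no effect and mitoxantrone controls for full effect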
# Peg3 promoter – inhibitors of Peg3 promoter; inhibition, % at 20 µM; 1.7% of 360,000 active; AID 588405; HeLa PEG-Prom luciferase reporter, luminescence, overnight;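 active means inhibition of at least 50% at 20 µM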
# ABHD5-PLIN5 inh – ABHD5-PLIN5 protein interaction inhibition | Q00G26+Q8WTS1 | inhibition, % at 4 µM | Split G. princeps luciferase complementation, luminescence, 4 h | 0.78% of 360,000 active;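 active means inhibition above the mean inhibition across every tested compound plus 3 SD, cut at about 22% in these data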;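 further: 0% = DMSO only wells and the 100% control is not disclosed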
# Target sequence (Q00G26 whole entry, looked up): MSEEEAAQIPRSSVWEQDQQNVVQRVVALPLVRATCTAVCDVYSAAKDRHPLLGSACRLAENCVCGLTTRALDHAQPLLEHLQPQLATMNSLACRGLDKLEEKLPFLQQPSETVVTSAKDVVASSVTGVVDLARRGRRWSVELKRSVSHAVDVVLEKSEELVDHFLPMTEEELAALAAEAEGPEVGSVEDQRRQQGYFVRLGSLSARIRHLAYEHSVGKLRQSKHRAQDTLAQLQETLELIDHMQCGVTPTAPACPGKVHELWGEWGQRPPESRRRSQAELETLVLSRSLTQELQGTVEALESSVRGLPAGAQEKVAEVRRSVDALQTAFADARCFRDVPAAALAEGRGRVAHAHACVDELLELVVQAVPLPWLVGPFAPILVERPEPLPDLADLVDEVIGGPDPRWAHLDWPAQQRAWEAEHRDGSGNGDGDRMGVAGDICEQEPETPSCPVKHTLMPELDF
# Target sequence (Q8WTS1 whole entry, looked up): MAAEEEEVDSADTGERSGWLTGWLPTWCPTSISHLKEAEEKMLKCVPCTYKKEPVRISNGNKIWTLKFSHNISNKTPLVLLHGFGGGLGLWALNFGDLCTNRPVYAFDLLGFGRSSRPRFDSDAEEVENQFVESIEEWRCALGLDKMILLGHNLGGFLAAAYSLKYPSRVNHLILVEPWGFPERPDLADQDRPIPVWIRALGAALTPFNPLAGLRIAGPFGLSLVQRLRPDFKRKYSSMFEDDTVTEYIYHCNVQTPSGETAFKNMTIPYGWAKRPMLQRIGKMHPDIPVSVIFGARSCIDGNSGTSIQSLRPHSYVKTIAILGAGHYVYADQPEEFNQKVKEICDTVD
# Shn3 3UTR inh – reduces Shn3 3'UTR luciferase signal in osteoblasts. inhibition, % at 12.5 µM. AID 588674. 0.52% of 360,000 active. Clone20 osteoblast Shn3 3'UTR firefly luciferase, 24 h;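 active means mean inhibition of at least 75% with every replicate also reaching 75%; inconclusive means mean inhibition at least 75% but some replicate below; inactive means mean inhibition below 75%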;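 further: 0% = median of neutral control wells and 100% = pilot-screen positive control compound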
# MITF TRPM1 inh – reduces MITF-dependent TRPM1 promoter luciferase signal; SK-MEL-5 TRPM1 promoter luciferase, 24 h; inhibition, % at 12.5 µM; 0.83% of 330,000 active; AID 488899;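 active means mean inhibition across replicates of 60% or more, whatever share of single replicates reaches that level; inconclusive means some that reach 60%, reason not given; inactive means mean inhibition across replicates below 60%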
# The depositor's hits bear a star; ? = inconclusive; nt = no result given. Most compounds without a hit are left out; they make up all but 3% or so of the library.
SMILES,EWS-Fli inh,PAX8 inh HTS,Peg3 promoter,ABHD5-PLIN5 inh,Shn3 3UTR inh,MITF TRPM1 inh
COc1ccc2c3c([nH]c2c1)[C@@H](CO)N(C(=O)C1CCCC1)CC31CN(C(=O)NC(C)C)C1,-6,2,nt,nt,nt,nt
CCCC(=O)Nc1ccc2c(c1)OC[C@@H](C)N(Cc1ccccc1OC)C[C@@H](C)[C@H](OC)CN(C)C2=O,5,-8,nt,nt,nt,nt
CC1CCN(c2ccc(NC(=O)c3ccc([N+](=O)[O-])o3)cc2)CC1,13,36,106*,-1,91*,81*
C[C@H](CO)N1C[C@H](C)[C@@H](CN(C)C(=O)CCCN(C)C)OCCCC[C@H](C)Oc2ccc(NS(=O)(=O)c3ccccc3)cc2C1=O,-11,-2,nt,nt,nt,nt
Cn1c(SCC(=O)Nc2ccc(F)cc2)nc2c([nH]c3ccccc32)c1=O,24,16,43,-2,19,40
O=C(O)c1ccc(C(=O)Nc2ccc(F)cc2)cc1,-2,-30,8,1,8,106*
CSCCOC(=O)C1=C(C)NC(=O)NC1c1ccc2c(c1)OCO2 (stereo not drawn),13,17,13,-2,8,-7
Nc1ncnc2c(C3OC(CO)C(O)C3O)c[nH]c12 (stereo not drawn),46,118*,96*,8,93*,nt
O=C(C1CCOCC1)N1CC(=O)N2[C@H](CO)[C@H](c3ccc(C#CC4CCCC4)cc3)[C@H]2C1,-3,nt,nt,nt,nt,nt
CCS(=O)(=O)N(C)C[C@@H]1OCc2ccccc2-c2c(n(C)c3ccccc23)C(=O)N([C@@H](C)CO)C[C@@H]1C,-3,nt,nt,nt,nt,nt
COc1cc(CC(=O)OCc2cccc([N+](=O)[O-])c2)cc(OC)c1OC,3,-5,4,1,12,5
O=C(Nc1cc2c(cc1Cl)-c1ccc([N+](=O)[O-])cc1C2=NO)C(F)(F)F,nt,nt,57*,-13,-16,9
C[C@H](CO)N1C[C@H](C)[C@@H](CN(C)Cc2ccc(Cl)c(Cl)c2)OCCCC[C@H](C)Oc2ccc(NC(=O)NC3CCCCC3)cc2C1=O,19,1,nt,nt,nt,nt
O=C(O)c1ccccc1C(=O)Nc1ccc(Oc2ccccc2)cc1,3,-5,4,-6,-9,nt
COc1cc(NC(=O)COc2ccccc2[N+](=O)[O-])ccc1NC(=O)c1cccs1,15,-5,57*,-10,50,74*
CCCCCCCCCCn1ccc(=N)cc1,58*,83*,46,12,75,77*
COc1ccc(S(=O)(=O)Nc2ccc3c(c2)C(=O)N([C@H](C)CO)C[C@H](C)[C@@H](CN(C)S(=O)(=O)c2ccc(Cl)cc2)OCCCC[C@H](C)O3)cc1,5,78*,nt,nt,nt,nt
COc1ccc(NC(=O)Nc2cccc3c2O[C@@H](CN(C)Cc2ccc4c(c2)OCO4)[C@@H](C)CN([C@H](C)CO)C3=O)cc1,nt,5,nt,nt,nt,nt
CCCCCCCC/C=C\CCCCCCCC(=O)O,-3,-13,2,3,-29,0
COc1cccc(C#Cc2ccc3c(c2)O[C@@H](CN(C)C(=O)c2ccccn2)[C@H](C)CN([C@@H](C)CO)S3(=O)=O)c1,22,73*,nt,nt,nt,nt
CCN(CC)CCOc1ccc2c(c1)C(=NO)c1cc(OCCN(CC)CC)ccc1-2,nt,nt,107*,1,-2,103*
C[C@H](CO)N1C[C@H](C)[C@H](CN(C)Cc2ccc(F)cc2)Oc2ncc(-c3ccc(F)cc3)cc2C1=O,-2,nt,nt,nt,nt,nt
CC[N+](C)(C)CC/C=C1/c2ccccc2Sc2ccc(Cl)cc21,2,4,-4,-2,-8,nt
Cc1ccc(-c2csc(NC(=O)c3cccc(N4C(=O)CCC4=O)c3)n2)o1,nt,nt,15,22*,-21,nt
CC(=O)Nc1ccc2c(c1)C(=O)N(C)[C@@H]1CC[C@H](CC(=O)NCc3ccc4c(c3)OCO4)O[C@H]1CO2,5,23,nt,nt,nt,nt
SMILES,EWS-Fli inh,PAX8 inh HTS,Peg3 promoter,ABHD5-PLIN5 inh,Shn3 3UTR inh,MITF TRPM1 inh
CO[C@@H](CN(C)Cc1cc(F)ccc1F)[C@@H](C)CN([C@H](C)CO)S(=O)(=O)c1ccc(F)cc1,-3,5,nt,nt,nt,nt
CC(NCC(O)COc1ccc(Br)cc1)c1ccccc1 (stereo not drawn),6,-7,-16,-9,11,-13
CC(C)NC(=O)N(C)C[C@H]1OCCCC[C@@H](C)Oc2ccc(NC(=O)Nc3ccc(C(F)(F)F)cc3)cc2C(=O)N([C@@H](C)CO)C[C@H]1C,-6,89*,nt,nt,nt,nt
COc1ccc(/C=N/NC(=O)COc2ccccc2-c2ccccc2)cc1,nt,74*,20,-7,-28,31
C[C@@H]1CCCCO[C@@H](CN(C)C(=O)Nc2cccc3ccccc23)[C@H](C)CN([C@H](C)CO)C(=O)c2cc(NC(=O)Nc3ccc(C(F)(F)F)cc3)ccc2O1,10,1,nt,nt,nt,nt
CCCC1=Nc2cc(C(=O)NCCCOCC)ccc2Sc2ccccc21,nt,99*,4,-1,17,72*
C[C@@H]1CCCCCCCCC(=O)OCCN(C(=O)OC(C)(C)C)[C@H](C)CCCCCCCCC(=O)OCCN1C(=O)OC(C)(C)C,1,-10,4,-9,0,7
CNC[C@@H]1OCCCC[C@H](C)Oc2ccc(NC(=O)Nc3ccc4c(c3)OCO4)cc2C(=O)N([C@H](C)CO)C[C@H]1C,-8,-14,nt,nt,nt,nt
C[C@H]1CN([C@@H](C)CO)C(=O)Cc2cc(NC(=O)Nc3ccc4c(c3)OCO4)ccc2O[C@H]1CN(C)S(=O)(=O)c1ccc(Cl)cc1,58*,nt,nt,nt,nt,nt
C[C@@H]1CCCCO[C@H](CN(C)Cc2ccc(C(F)(F)F)cc2)[C@H](C)CN([C@H](C)CO)C(=O)c2cc(NC(=O)Nc3ccccc3)ccc2O1,23,64*,nt,nt,nt,nt
Oc1ccc(Cl)cc1Sc1cc(Cl)ccc1O,23,-7,71*,-8,-7,16
C[C@@H]1CCCCO[C@H](CN(C)Cc2ccccc2)[C@@H](C)CN([C@H](C)CO)C(=O)c2cc(NC(=O)CCCCCC(=O)Nc3ccccc3N)ccc2O1,-20,14,nt,nt,nt,nt
Oc1c(CN2CCCCC2)ccc2cccnc12,-2,54,23,8,84,77*
C[C@@H]1CN([C@@H](C)CO)C(=O)Cc2cc(NC(=O)CCCCCC(=O)Nc3ccccc3N)ccc2O[C@@H]1CN(C)Cc1ccc(-c2ccccc2)cc1,14,24,nt,nt,nt,nt

# Bioassay records (PubChem)
